Assay [1] concerns the target Cytochrome P450 3A4 (Homo sapiens) (UniProt P08684). In words: qHTS Assay for Inhibitors and Substrates of Cytochrome P450 3A4 (AID 884; active = well fitted curve in the direction sought with a large enough effect; an effect the other way counts as inactive or inconclusive; note: % is set by controls: 0 for no effect and ±100 for the full control effect; nearly all actives have a fitted effect of over 50% in size). In a few lines: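 Luminescent readout of luciferin produced by CYP3A4 (20 nM) dealkylation of Luciferin-PPXE, 25 uM (its KM). NADPH-driven reaction ran 60 min at RT after 10 min compound preincubation; data scaled to 57 uM ketoconazole as 100% inhibition.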

A short description of assay [2]: qHTS Assay for Lipid Storage Modulators (AID 1519; calls by dose curve). Particulars: Drosophila S3 cells, BODIPY lipid droplet/cell ratio, laser cytometry, cells loaded with oleic acid; for activity change, negative = inhibition: at 57.5 µM (top of the series). In short, it runs like this: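 Cells seeded at 5,000 per well were treated with compounds over a concentration series and loaded with oleic acid (400 uM, as added). Lipid droplet fluorescence (488 nm excitation, 500-530 nm channel) was read by laser-scanning cytometry and normalized to 20 uM Triacsin C.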

Assay [3] concerns the target Ubiquitin carboxyl-terminal hydrolase 1 (Homo sapiens) (UniProt O94782). In words: Inhibitors of USP1/UAF1: Pilot qHTS (AID 504865; active = well fitted curve in the direction sought with a large enough effect; an effect the other way counts as inactive or inconclusive;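 note: rhodamine fluorescence freed from ubiquitin-rhodamine substrate followed over time; top concentration of the series differs between compounds; % is set by controls: 0 for no effect and ±100 for the full control effect; nearly all actives have a fitted effect of over 35% in size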). In a few lines: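 In 50mM HEPES pH 7.8 containing 0.5mM EDTA, 1mM TCEP, 0.1 mg/ml BSA and 0.01% Tween-20, 1nM USP1/UAF1 is exposed to compound for 15 min, then Ub-Rho (150nM final) is added and fluorescence is read over time.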
(Quantitative high-throughput screening tests each substance at several concentrations.)

Assay [4] concerns the target DNA dC->dU-editing enzyme APOBEC-3G (Homo sapiens) (UniProt Q9HC16). In words: qHTS for inhibitors of Vif-A3G interactions: Validation (AID 588379; active = well fitted curve in the direction sought with a large enough effect; an effect the other way counts as inactive or inconclusive; note: 0% is about no effect). In a few lines:
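Yellow fluorescence (Ex 488, Em 500-530) of Vif-coexpressing HeLa A3G-eYFP cells, scanned by Acumen cytometer, reports blocked A3G degradation. Cells plated at 700/well overnight at 37 deg C before compound addition, then a further overnight compound incubation at 37 deg C.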

Assay [5] can be described thus: Primary qHTS for inhibitors of nuclear receptor binding SET domain protein 2 (NSD2) in an isogenic RCH-ACV NSD2 p.E1099K mutant (9B) (AID 1645876; active = well fitted curve in the direction sought with a large enough effect; an effect the other way counts as inactive or inconclusive; note: % is set by controls: 0 for no effect and ±100 for the full control effect; nearly all actives have a fitted effect of over 70% in size).
For assay [6], the target named is Glutathione peroxidase 1 (Homo sapiens) (UniProt P07203). In words: Primary qHTS Assay for Inhibitors of Recombinant Selenoprotein Glutathione Peroxidase 1 (GPX1) (AID 1845191; active = well fitted curve in the direction sought with a large enough effect; an effect the other way counts as inactive or inconclusive; note: % is set by controls: 0 for no effect and ±100 for the full control effect; nearly all actives have a fitted effect of over 65% in size). In a few lines:
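NADPH consumption tracked by fluorescence at 340/450 nm between t=0 and t=15 min, room temperature. Final mix: 10 nM GPX1, 100 nM glutathione reductase, 1 mM GSH, 0.5 mM NADPH, 0.5 mM cumene hydroperoxide, 0.01% BSA; 30 min compound–enzyme preincubation.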

In assay [7] the target is Phospholipid hydroperoxide glutathione peroxidase GPX4 (Homo sapiens) (UniProt P36969). In words: Primary qHTS Assay for Inhibitors of Recombinant Selenoprotein Glutathione Peroxidase 4 (GPX4) (AID 1845192; active = well fitted curve in the direction sought with a large enough effect; an effect the other way counts as inactive or inconclusive; note: % is set by controls: 0 for no effect and ±100 for the full control effect; nearly all actives have a fitted effect of over 65% in size). Particulars: outcome: dose series up to 50 µM unless noted. In short, it runs like this:
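NADPH consumption followed by fluorescence at 340/450 nm, t=0 and after 15 min at room temperature. Reaction started with cumene hydroperoxide (0.5 mM final) after 30 min compound–GPX4 preincubation; final 200 nM GPX4, 100 nM GR, 1 mM GSH, 0.5 mM NADPH.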

Assay [8] is described as follows: qHTS drug screen for cell cycle checkpoint inhibitors in PARPi-resistant BRCA-mutant ovarian cancer cell lines. (AID 1963452; calls by dose curve). The conditions noted are these: PEO1/OlaR viability, CellTiter-Glo luminescence, 96 h, stronger effect = lower value. In short, it runs like this:
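PEO1, PEO4 and PEO1/OlaR ovarian cancer cells, 600 per well, exposed 96 h at 37C to a dilution series. Viability read by CellTiter-Glo luminescence, normalized to DMSO and empty wells; activity summarized as Z-AUC.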

The nature of assay [9]: AP1 Signaling Pathway (AID 357). Note: % is set by controls: 0 for no effect and ±100 for the full control effect. The conditions noted are these: ME-180 AP-1-bla reporter, EGF-induced, beta-lactamase ratio, 5 h; at 7.69 µM (top of the series) unless noted. In short, it runs like this: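 In this screen, ME-180 cells in Opti-MEM with 0.5% dialyzed FBS received EC50 EGF and compound titrations for 5 h. AP-1 reporter beta-lactamase was detected via CCF4 ratio, giving AC50 for positive and negative modulators.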

Assay [10] deals with Cytochrome P450 1A2 (Homo sapiens) (UniProt P05177). Description: p450-cyp1a2 (AID 410; calls by dose curve; note: potency is the fitted concentration of half-maximal effect;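 for activity change, negative = inhibition: -100% = full effect of reference inhibitor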). In short, it runs like this:
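20nM CYP1A2, 100uM Luciferin-ME (=Km), 100mM KPO4; cpd 10 min RT; +NADPH regen, 60 min RT; stop/detect 20 min; luminescence. Normalized to furafylline 57 uM = full inhibition.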

Assay [11] in a line: NFAT Signaling Pathway (AID 444).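 Note: carbachol stimulus at about its EC50 of 1 µM final; % is set by controls: 0 for no effect and ±100 for the full control effect.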 Particulars: Jurkat NFAT-bla M1, carbachol, beta-lactamase ratio, 5 h; at 7.69 µM (top of the series) unless noted. In a few lines: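 Read-out: CCF4 FRET ratio (460 nm/530 nm) after 1 h RT dye loading, used for %activity and AC50 from titration series. Cells: Jurkat NFAT-β-lactamase/M1 line, treated with compound plus 1 uM carbachol for 5 h, 37 °C.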

Assay [12] is described as follows: Stat Signaling Pathway (AID 446).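 Note: ME-180 cervical cancer cells given 40 pM IL-6 alongside compound; SIE-controlled beta-lactamase reporter measured as 460/530 nm FRET emission ratio; % is set by controls: 0 for no effect and ±100 for the full control effect.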 The conditions noted are these: ME-180 (cervical carcinoma) SIE beta-lactamase reporter, IL-6 stimulated, 5 h; at 7.69 µM (top of the series) unless noted. In short, it runs like this: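 FRET read-out (405 nm excitation, 460/530 nm emission) of a beta-lactamase reporter under a STAT-inducible element in ME-180 cervical carcinoma cells. Cells with compound receive 40 pM IL-6 for 5 h. Values are normalised to AC90 stimulation and AC90 JAK-inhibitor controls.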

The target of assay [13] is Glucocorticoid receptor (Homo sapiens) (UniProt P04150). Description: GR-EFC Redistribution (AID 451; calls by dose curve; note: potency is the fitted concentration of half-maximal effect). The conditions noted are these: CHO-K1 GR-EFC translocation, beta-gal luminescence, 2 h. In short, it runs like this: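 Translocation of GR-ED fusion to nuclear EA restores b-gal, read by luminescence after 1 h room-temperature detection. Engineered CHO-K1 biosensor cells, 1,000/well, exposed 2 h at 37 C to titrations up to 46 uM final.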
Chain of Glucocorticoid receptor (Homo sapiens) (P04150 whole entry, looked up, the tested form may be a part): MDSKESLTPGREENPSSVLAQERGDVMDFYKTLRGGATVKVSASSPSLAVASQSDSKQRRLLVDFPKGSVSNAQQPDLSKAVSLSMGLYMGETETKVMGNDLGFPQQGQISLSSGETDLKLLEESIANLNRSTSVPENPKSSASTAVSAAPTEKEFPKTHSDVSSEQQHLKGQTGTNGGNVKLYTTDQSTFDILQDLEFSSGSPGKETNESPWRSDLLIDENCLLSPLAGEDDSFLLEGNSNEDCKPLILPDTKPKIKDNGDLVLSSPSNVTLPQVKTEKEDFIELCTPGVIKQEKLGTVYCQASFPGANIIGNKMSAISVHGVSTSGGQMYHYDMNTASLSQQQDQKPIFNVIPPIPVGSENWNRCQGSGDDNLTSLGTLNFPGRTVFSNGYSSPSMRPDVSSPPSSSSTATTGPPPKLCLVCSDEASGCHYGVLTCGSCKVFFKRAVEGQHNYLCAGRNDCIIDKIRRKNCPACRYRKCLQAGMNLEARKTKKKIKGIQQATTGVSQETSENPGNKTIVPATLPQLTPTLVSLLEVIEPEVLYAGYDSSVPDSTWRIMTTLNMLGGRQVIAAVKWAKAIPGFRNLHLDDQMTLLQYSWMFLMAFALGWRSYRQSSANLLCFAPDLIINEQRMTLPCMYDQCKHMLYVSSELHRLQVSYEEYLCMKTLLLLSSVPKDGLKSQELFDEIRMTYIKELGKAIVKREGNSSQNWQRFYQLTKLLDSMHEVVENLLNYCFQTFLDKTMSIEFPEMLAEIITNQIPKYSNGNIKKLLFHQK

In assay [14] the target is 3',5'-cyclic-AMP phosphodiesterase 4B (Homo sapiens) (UniProt Q07343). In words: qHTS Assay for Inhibitors of PDE-IV (AID 607; active = well fitted activation curve with a large enough effect in the main read-out, with a control signal flat, not every such curve was filed as active; note: % of control where 0% means no effect). In a few lines:
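Cell-based read-out of cAMP via a modified cyclic nucleotide-gated channel and membrane potential dye (535/590 nm) in HEK293 cells expressing PDE4 endogenously. Compounds tested up to 22.9 uM final; 100 uM RO 20-1724 reference.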

In assay [15] the target is Cytochrome P450 3A4 (Homo sapiens) (UniProt P08684). Description: qHTS Assay for Activators of Cytochrome P450 3A4 (AID 885; active = well fitted curve in the direction sought with a large enough effect; an effect the other way counts as inactive or inconclusive; note: nearly all actives have a fitted effect of over 65% in size). In a few lines:
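Luminescent readout of luciferin formed from 25 uM Luciferin-PPXE (KM level) by 20 nM CYP3A4 in 200 mM KPO4, with 60 min NADPH-driven reaction at room temperature after 10 min compound exposure. Ketoconazole (57 uM) defined 100% inhibition.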

Assay [16] deals with Cytochrome P450 2C19 (Homo sapiens) (UniProt P33261). Description: qHTS Assay for Inhibitors and Substrates of Cytochrome P450 2C19 (AID 899; active = well fitted curve in the direction sought with a large enough effect; an effect the other way counts as inactive or inconclusive; note: nearly all actives have a fitted effect of over 60% in size; note: potency is the fitted concentration of half-maximal effect). In short, it runs like this:
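Reactions contain 5nM enzyme, 10uM Luciferin-H EGE (KM) and 50mM KPO4; compound preincubates 10 min at 37C, NADPH regeneration starts turnover for 60 min. Luminescence after detection reagent gives activity.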

A short description of assay [17]: Primary qHTS for small molecule stabilizers of the endoplasmic reticulum resident proteome: Secreted ER Calcium Modulated Protein (SERCaMP) assay (AID 1508630; active = well fitted curve in the direction sought with a large enough effect; an effect the other way counts as inactive or inconclusive; note: % is set by controls: 0 for no effect and ±100 for the full control effect). In short, it runs like this:
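The SH-SY5Y reporter protocol was run at 3 concentrations up to 38.3 uM (primary) or 11 concentrations (follow-up): 16 h compound, 100 nM thapsigargin for 4 h, then extracellular luciferase luminescence.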

The target of assay [18] is Mitogen-activated protein kinase 10 (Mus musculus) (UniProt Q61831). Description: JNK3 AlphaScreen Assay (AID 530). In a few lines:
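Kinase buffer: 20 mM Tris-HCl pH 7.6, 10 mM MgCl2, 1 mM DTT, 0.1 mM Na3VO4, 0.01% Tween-20; ATP 10 uM. Substrate biotin-GST-cJun(1-79), enzyme from activated HepG2 lysates. Detection by Ser73 phospho-antibody AlphaScreen.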
On the technique in general: Alpha assays give light when donor and acceptor beads are brought close together.

In assay [19] the target is Glucocorticoid receptor (Homo sapiens) (UniProt P04150). Description: GR-GFP Redistribution (AID 450;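 active = compounds whose dose series gives a full or clear partial fitted curve of increased nuclear translocation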; note: potency is the fitted concentration of half-maximal effect). The conditions noted are these: U2OS GR-GFP nuclear translocation, laser cytometry, 2 h.
Assay [20] concerns the target Cytochrome P450 2C9 (Homo sapiens) (UniProt P11712). In words: qHTS Assay for Inhibitors and Substrates of Cytochrome P450 2C9 (AID 883; active = well fitted curve in the direction sought with a large enough effect; an effect the other way counts as inactive or inconclusive; note: % is set by controls: 0 for no effect and ±100 for the full control effect; nearly all actives have a fitted effect of over 60% in size). In a few lines: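 Turnover of Luciferin-H (100uM, KM) by 10nM human CYP2C9 was measured over 60 min at 37C with NADPH regeneration; inhibitors and some substrates reduce luminescence. Data normalized to sulphaphenazole 57uM.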
The target of assay [21] is Lysosomal acid glucosylceramidase (Homo sapiens) (UniProt P04062). In words: Glucocerebrosidase-p2 (AID 348; in the data active = potency below about 10 µM; note: potency is the fitted concentration of half-maximal effect). The conditions noted are these: purified GBA, blue fluorogenic substrate, 40 min. In short, it runs like this: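 Normal human glucocerebrosidase (0.2 nM) with blue fluorogenic substrate (80 uM final) in citrate/phosphate pH 5.9 with 10mM sodium taurocholate, 0.01% tween-20; 40 min RT, NaOH/glycine stop; fluorescence Ex 365/Em 440; AC50 from a titration from 0.6 nM upwards.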

Setting [22] is: measured here: cell count channel max response.
The mark [23] stands for this setting: measured here: lipid channel max response.

Data on 7 molecules can be found in PubChem BioAssay (NCATS).

Results filed as inconclusive are left out. Activity calls are given as the source filed them. Unless noted, calls come from the whole dose curve; as a rule, active = well fitted curve in either direction with a large enough effect (not every such curve was filed as active); inconclusive = small, poorly fitted or top-dose-only effect, or another doubt; inactive = flat fitted curve, though single readings scatter.

Chain of Cytochrome P450 3A4 (Homo sapiens) (P08684 whole entry, looked up): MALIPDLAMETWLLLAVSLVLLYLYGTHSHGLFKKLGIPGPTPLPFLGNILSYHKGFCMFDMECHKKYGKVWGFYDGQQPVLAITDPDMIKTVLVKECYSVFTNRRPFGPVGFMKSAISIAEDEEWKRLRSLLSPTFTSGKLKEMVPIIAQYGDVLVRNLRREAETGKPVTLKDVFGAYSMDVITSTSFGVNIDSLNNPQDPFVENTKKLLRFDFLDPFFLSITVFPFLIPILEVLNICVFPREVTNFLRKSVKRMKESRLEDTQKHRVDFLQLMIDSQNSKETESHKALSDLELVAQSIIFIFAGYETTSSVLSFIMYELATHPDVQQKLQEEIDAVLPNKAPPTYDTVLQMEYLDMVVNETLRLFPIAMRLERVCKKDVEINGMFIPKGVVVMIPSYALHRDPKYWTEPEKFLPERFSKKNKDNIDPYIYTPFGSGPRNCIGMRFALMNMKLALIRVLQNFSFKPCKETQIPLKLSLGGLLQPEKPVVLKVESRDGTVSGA
Chain of Cytochrome P450 1A2 (Homo sapiens) (P05177 whole entry, looked up): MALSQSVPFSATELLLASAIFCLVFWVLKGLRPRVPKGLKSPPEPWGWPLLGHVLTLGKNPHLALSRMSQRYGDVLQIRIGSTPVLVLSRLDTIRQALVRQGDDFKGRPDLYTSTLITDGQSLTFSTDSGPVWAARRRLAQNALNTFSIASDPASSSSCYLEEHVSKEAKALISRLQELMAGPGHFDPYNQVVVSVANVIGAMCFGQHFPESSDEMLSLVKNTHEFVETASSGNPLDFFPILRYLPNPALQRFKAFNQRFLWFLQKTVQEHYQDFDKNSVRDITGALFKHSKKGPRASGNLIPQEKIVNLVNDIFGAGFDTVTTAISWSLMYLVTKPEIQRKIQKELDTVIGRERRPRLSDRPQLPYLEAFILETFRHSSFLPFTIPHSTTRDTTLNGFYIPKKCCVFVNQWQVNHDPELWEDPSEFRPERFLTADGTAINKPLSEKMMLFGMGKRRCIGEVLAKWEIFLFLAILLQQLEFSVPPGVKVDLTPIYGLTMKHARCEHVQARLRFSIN
Chain of 3',5'-cyclic-AMP phosphodiesterase 4B (Homo sapiens) (Q07343 whole entry, looked up): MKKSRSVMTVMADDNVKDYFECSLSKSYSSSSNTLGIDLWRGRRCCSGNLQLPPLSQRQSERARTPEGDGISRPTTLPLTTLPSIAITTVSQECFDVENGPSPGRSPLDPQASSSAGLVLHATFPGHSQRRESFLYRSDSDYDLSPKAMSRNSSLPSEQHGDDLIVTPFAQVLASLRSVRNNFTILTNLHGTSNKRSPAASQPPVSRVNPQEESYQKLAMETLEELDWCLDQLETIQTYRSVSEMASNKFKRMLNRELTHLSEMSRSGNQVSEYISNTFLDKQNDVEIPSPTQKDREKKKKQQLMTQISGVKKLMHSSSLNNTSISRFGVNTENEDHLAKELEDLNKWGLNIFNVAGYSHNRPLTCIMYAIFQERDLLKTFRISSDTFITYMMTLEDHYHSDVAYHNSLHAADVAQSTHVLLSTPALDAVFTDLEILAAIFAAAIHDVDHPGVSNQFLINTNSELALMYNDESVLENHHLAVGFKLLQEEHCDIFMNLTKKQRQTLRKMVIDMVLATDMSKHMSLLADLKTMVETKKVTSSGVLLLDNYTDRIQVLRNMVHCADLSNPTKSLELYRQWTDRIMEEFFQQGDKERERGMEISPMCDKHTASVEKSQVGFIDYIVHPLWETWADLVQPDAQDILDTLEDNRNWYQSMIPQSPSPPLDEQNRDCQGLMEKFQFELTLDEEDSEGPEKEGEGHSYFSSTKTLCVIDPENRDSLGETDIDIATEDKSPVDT
Chain of Ubiquitin carboxyl-terminal hydrolase 1 (Homo sapiens) (O94782 whole entry, looked up): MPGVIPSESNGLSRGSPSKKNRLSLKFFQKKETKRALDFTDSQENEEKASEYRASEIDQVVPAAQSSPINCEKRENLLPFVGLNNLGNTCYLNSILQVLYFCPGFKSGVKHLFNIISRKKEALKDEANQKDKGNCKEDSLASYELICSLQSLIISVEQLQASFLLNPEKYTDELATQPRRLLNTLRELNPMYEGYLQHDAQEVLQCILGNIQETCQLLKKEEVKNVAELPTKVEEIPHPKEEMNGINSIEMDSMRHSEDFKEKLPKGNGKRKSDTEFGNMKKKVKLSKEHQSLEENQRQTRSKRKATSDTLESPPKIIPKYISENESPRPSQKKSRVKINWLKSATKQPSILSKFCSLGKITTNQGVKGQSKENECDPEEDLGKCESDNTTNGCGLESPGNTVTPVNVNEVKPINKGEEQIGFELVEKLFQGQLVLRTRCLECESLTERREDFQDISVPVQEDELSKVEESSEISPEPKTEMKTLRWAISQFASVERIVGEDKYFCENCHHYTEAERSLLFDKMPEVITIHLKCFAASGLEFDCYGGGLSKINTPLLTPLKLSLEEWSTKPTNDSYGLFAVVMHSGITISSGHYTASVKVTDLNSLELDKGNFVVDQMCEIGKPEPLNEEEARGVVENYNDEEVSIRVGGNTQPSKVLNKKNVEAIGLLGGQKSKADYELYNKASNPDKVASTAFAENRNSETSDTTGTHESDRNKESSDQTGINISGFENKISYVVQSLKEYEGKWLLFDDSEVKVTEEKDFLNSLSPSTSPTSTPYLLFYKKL
Chain of Cytochrome P450 2C19 (Homo sapiens) (P33261 whole entry, looked up): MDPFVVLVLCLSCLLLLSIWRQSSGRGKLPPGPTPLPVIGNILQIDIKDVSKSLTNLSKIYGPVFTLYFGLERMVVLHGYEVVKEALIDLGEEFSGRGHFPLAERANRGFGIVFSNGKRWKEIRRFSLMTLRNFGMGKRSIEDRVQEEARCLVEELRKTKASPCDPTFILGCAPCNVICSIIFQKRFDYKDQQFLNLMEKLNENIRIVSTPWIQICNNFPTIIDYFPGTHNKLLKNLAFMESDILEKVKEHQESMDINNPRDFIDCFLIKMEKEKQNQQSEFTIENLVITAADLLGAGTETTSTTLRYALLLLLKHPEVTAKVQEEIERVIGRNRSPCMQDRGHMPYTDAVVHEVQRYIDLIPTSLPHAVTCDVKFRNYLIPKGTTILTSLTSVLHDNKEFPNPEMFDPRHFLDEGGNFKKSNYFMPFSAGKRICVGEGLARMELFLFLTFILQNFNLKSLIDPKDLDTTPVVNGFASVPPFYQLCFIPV
Chain of Glutathione peroxidase 1 (Homo sapiens) (P07203 whole entry, looked up): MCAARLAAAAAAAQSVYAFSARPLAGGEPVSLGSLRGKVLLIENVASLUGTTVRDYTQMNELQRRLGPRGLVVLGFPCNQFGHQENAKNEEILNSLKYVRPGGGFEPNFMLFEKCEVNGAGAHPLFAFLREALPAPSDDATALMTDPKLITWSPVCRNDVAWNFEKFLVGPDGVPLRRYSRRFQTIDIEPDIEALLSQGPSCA
Chain of Phospholipid hydroperoxide glutathione peroxidase GPX4 (Homo sapiens) (P36969 whole entry, looked up): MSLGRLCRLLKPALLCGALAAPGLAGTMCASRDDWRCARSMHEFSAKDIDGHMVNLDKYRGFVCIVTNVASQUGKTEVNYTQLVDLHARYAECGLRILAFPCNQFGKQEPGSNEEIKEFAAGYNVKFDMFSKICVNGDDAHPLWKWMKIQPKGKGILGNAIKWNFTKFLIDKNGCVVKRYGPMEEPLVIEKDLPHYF
Chain of Cytochrome P450 2C9 (Homo sapiens) (P11712 whole entry, looked up): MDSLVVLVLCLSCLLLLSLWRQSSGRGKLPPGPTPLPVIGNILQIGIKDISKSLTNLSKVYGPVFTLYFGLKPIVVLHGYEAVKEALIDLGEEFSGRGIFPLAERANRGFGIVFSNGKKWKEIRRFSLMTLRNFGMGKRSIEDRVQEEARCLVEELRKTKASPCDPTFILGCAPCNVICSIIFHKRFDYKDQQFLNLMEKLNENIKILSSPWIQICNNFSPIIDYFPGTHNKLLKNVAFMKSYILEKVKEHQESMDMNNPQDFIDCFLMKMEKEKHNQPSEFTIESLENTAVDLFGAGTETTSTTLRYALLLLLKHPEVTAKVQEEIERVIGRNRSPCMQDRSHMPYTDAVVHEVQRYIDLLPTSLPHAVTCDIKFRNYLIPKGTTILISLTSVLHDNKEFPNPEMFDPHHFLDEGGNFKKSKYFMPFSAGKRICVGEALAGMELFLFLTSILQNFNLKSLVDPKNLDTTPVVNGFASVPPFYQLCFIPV

For the molecule `O=C(CCc1ccc(O)cc1)c1c(O)cc(O)cc1O[C@@H]1O[C@H](CO)[C@@H](O)[C@H](O)[C@H]1O`, the Potency entry in [1], in [3], in assay [5], in assay [6] and in [7] was “inactive” each time. In addition, in assay [2], the activity change, negative = inhibition is 9.34% (inactive). The max response was 19.8% in [2] (setting [22]) and 29.9% in [2] (setting [23]). In assay [4], the result was inactive. Further, the Z-AUC in assay [8] is 0.341 (inactive); in assay [8] (measured here: PEO1 parental Z-AUC), 0.557; in assay [8] (measured here: PEO4 Z-AUC), 0.754.
For the molecule `Cn1cccc1C(=O)N1CCC[C@@]2(CCN(c3ccccc3)C2)C1`, the results for the activity change, negative = inhibition in [9], in [11] and in [2] were -3.25% (inactive), -15.1% (inactive) and -1.47% (inactive), respectively. Further, the results for the Potency in [10], in assay [13] and in assay [16] were 12.6 µM (active), > 46 µM (inactive) and 5.01 µM (active), respectively. The activity, negative = inhibition in [12] was -10.8% (inactive). Moreover, the Potency result in [14], in [15] and in assay [17] was “inactive” each time. Besides, the max response in assay [2] (setting [22]) came out at 15.8%; in assay [2] (setting [23]), 17.2%.
Turning to `CC(=O)N1CCC2(CC1)CN(c1ccccc1)C2`, the activity change, negative = inhibition in assay [9] is 10.4% (inactive); in [11] it was 3.05% (inactive); in [2], 6.65% (inactive). Also, the Potency entry in assay [10], in assay [14], in assay [16] and in assay [17] was “inactive” each time. Further, the activity, negative = inhibition in [12] is 10.3% (inactive). Besides, the Potency in assay [13] is > 46 µM (inactive). Moreover, the outcome in [18] was inactive. The max response was 16.4% in [2] (setting [22]) and 26.6% in assay [2] (setting [23]).
On to `COc1ccc(-c2nc3cnc(N4CCNCC4)nc3n(Cc3ccc(F)cc3)c2=O)cc1`, for which the activity change, negative = inhibition is 83.5% [activator] (active) in [9], 88% [activator] (active) in assay [11] and 4.56% (inactive) in assay [2]. For the same molecule, the Potency result in assay [10], in assay [20], in [15] and in assay [17] was “inactive” each time. The Potency is > 9.22 µM (inactive) in assay [19] and > 46 µM (inactive) in [13]. Besides, the molecule was called inactive in assay [18]. For the same molecule, the max response was determined as 15.2% in assay [2] (setting [22]) and 24.4% in assay [2] (setting [23]).
For `O=S(=O)(c1ccccc1)N1CCC2(CC1)CN(c1ncccn1)C2`, the activity change, negative = inhibition was -2.52% (inactive) in [9], 26.7% (inactive) in [11] and 4.75% (inactive) in assay [2]. Further, the Potency result in assay [10], in assay [14] and in assay [17] was “inactive” throughout. For the same molecule, the activity, negative = inhibition in assay [12] is -1.43% (inactive). Also, the Potency in assay [13] was > 46 µM (inactive). In addition, the call in assay [18] was inactive. Moreover, the values for the max response in [2] (setting [22]) and in [2] (setting [23]) were 14.7% and 20.8%, respectively.
In the case of `O=C(c1ccco1)N1CCC2(CC1)CN(Cc1cc(C(F)(F)F)cc(C(F)(F)F)c1)C2`, the activity change, negative = inhibition in assay [9] is 5.99% (inactive); in assay [11], 15.6% (inactive); in assay [2], -5.85% (inactive). Also, the Potency entry in [10], in assay [14] and in [17] was “inactive” each time. Besides, the activity, negative = inhibition in assay [12] was 2.41% (inactive). Further, in assay [13], the Potency was > 46 µM (inactive). The result in assay [18] was inactive. The results for the max response in assay [2] (setting [22]) and in assay [2] (setting [23]) were 13.1% and 7.42%, respectively.
In the case of `COc1cccc(Cn2c(=O)cnc3cnc(Oc4ccccc4)nc32)c1`, the Potency was > 11.4 µM (inactive) in assay [21] and > 46 µM (inactive) in [13]. Also, the values for the activity change, negative = inhibition in assay [9] and in assay [2] were -13.9% (inactive) and -0.165% (inactive), respectively. In addition, the activity, negative = inhibition in assay [12] was -14.7% (inactive). Besides, the outcome in assay [18] was inactive. The max response worked out at 3.98% in [2] (setting [22]) and 3.52% in assay [2] (setting [23]). Besides, the Potency result in [3] and in [17] was “inactive” in each case.
